RORg inh: qHTS for inhibitors of ROR gamma transcriptional activity | 5.4% of 310,000 active | Nuclear receptor ROR-gamma (Mus musculus), P51450 | Potency, µM (top dose mostly 53.6 µM), for the others: at the highest dose activity change, negative = inhibition, hits mostly inhibitors | Drosophila S2 Gal4-RORgamma UAS-luciferase reporter, 20 h | AID 2551, 2010; note: potency is the fitted concentration of half-maximal effect; nearly all actives have a fitted effect of over 60% in size
Target sequence (P51450 whole entry, looked up, the tested form may be a part): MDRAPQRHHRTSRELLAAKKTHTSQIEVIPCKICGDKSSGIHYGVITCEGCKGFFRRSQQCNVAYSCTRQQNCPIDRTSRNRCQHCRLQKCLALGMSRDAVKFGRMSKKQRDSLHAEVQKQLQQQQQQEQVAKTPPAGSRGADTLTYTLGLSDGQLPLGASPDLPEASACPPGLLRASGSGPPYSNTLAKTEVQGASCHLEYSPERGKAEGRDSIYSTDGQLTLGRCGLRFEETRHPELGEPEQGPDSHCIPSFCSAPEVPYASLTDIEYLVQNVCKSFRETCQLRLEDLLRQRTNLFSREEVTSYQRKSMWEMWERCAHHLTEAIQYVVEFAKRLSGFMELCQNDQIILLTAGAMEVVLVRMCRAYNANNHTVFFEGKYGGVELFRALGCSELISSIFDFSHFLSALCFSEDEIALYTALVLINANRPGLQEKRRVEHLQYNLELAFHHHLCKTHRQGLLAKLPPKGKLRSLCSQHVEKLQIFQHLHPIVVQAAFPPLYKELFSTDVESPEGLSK
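In this cell-based reporter format, copper sulfate (700 uM final) drives Gal4–ROR gamma fusion expression from a metallothionein promoter in Drosophila Schneider cells; compounds preincubated 1 hr, reporter read after 20 hr at ambient temperature.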
IL-1B inflam inh: qHTS for Inhibitors of Inflammasome Signaling: IL-1-beta AlphaLISA Primary Screen | 4.7% of 360,000 active | AID 743279, 2014 | THP-1 LPS/ATP IL-1B secretion, AlphaLISA, 16 h; stronger effect = lower value | activity change, % at 57.5 µM; in the data active = activity change below about -50%; inconclusive = mostly about -30% to -49%
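Secreted IL-1B measured by AlphaLISA bead assay after 16 h compound exposure of THP-1 cells; compounds (final up to 57.5 uM) added 1 h before LPS (250 ng/mL) and ATP (1.25 mM) stimulation; lower signal means less secretion.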
TDP1 cell CPT: qHTS for Inhibitors of human tyrosyl-DNA phosphodiesterase 1 (TDP1): qHTS in cells in presence of CPT; Potency, µM (doses to about 46.2 µM), for the others: at the top dose activity change, negative = growth inhibition, usual class: inhibitors; 12% of 420,000 active; chicken DT40 Tdp1-/-;hTDP1 cells + 20 nM CPT, ATP luminescence, 48 h; note: potency is the fitted concentration of half-maximal effect; nearly all actives have a fitted effect of over 55% in size
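Chicken DT40 Tdp1-/- cells complemented with human TDP1, 400 cells/well, exposed to compounds plus 20 nM camptothecin for at least 48 h at 37 C; viability read as ATP content by CellTiter-Glo luminescence.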
ELG1 DNA repair: qHTS screen for small molecules that inhibit ELG1-dependent DNA repair in human embryonic kidney (HEK293T) cells expressing luciferase-tagged ELG1. Potency, µM (series often up to 46.1 µM), without a hit: top-dose activity change, negative = inhibition, actives largely listed as inhibitors. 2.3% of 330,000 active. AID 504467, 2011. HEK293T ELG1-luciferase reporter, luminescence, 16 h; DNA damage induced by 5-fluorouridine; note: potency is the fitted concentration of half-maximal effect; nearly all actives have a fitted effect of over 55% in size
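5-Fluorouridine DNA damage + compound/DMSO, 2,000 cells/well, 16 h, 37 °C/5% CO2. ONE-Glo, 30 min RT, luminescence. Readout = decrease in reporter signal.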
VP16 counter: VP16 counterscreen qHTS for inhibitors of ROR gamma transcriptional activity. Potency, µM (titrated, usually from 53.6 µM), inactives show at the highest dose activity, negative = inhibition, actives largely listed as inhibitors. Drosophila S2 Gal4-VP16 UAS-luciferase, luminescence, 20 h. 3.5% of 310,000 active;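 note: Gal4-VP16 expression switched on by copper sulfate through the metallothionein promoter; potency is the fitted concentration of half-maximal effect; nearly all actives have a fitted effect of over 50% in size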
TDP1 cell noCPT: qHTS for Inhibitors of human tyrosyl-DNA phosphodiesterase 1 (TDP1): qHTS in cells in absence of CPT | DT40 Tdp1-/- hTDP1 cells, no CPT, ATP luminescence, 48 h | Potency, µM (titrated, usually from 46.2 µM), for the others: at the highest dose activity change, negative = growth inhibition, hits mostly inhibitors | 15% of 420,000 active | AID 686978, 2013; note: potency is the fitted concentration of half-maximal effect; nearly all actives have a fitted effect of over 55% in size
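Cells were dispensed at 400 per well, compounds added by pin tool, plates incubated ≥48 hr at 37 °C, then CellTiter-Glo added for 30 min at room temperature before luminescence reading. Line: DT40 Tdp1-/- complemented with hTDP1; camptothecin omitted.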
The depositor's hits bear a star; ? = inconclusive; / = no result shown; [ ] = dose if it differs, or a comment. Compounds with a hit are over-represented: about 21% of the library has one in this group of screens. Unless noted, calls come from the whole dose curve; as a rule, active = well fitted curve in the direction sought with a large enough effect; inconclusive = small, poorly fitted or top-dose-only effect, or another doubt; inactive = no such curve, though single readings can be large; an effect the other way counts as inactive or inconclusive. % is set by controls: 0 for no effect and ±100 for the full control effect.

SMILES	RORg inh	IL-1B inflam inh	TDP1 cell CPT	ELG1 DNA repair	VP16 counter	TDP1 cell noCPT
CC(OC(=O)CNC(=O)c1ccc(F)cc1)C(=O)Nc1ccc(S(=O)(=O)N2CCOCC2)cc1 (stereo not drawn)	/	0	-5%	-2%	/	3%
COc1ccc2[nH]c(=O)c(CNc3ccccc3)cc2c1	6%	-6	4.1µM*	?	-14%	?
COC(=O)Nc1nc2ccc(C(=O)c3ccccc3)cc2[nH]1	30%	/	0.36µM*	/	-20%	0.25µM*
O=C(CCCCCn1c(=S)[nH]c2cc3c(cc2c1=O)OCO3)N1CCN(C(=O)c2ccco2)CC1	-12%	0	-23%	-18%	9%	-29%
COc1ccc(-c2nc3c(=O)n(C)c(=O)nc-3n(C)n2)cc1	/	/	0.089µM*	/	/	0.45µM*
COc1ccc(CN(C)C(=O)c2cccc(S(=O)(=O)N3CCc4ccccc43)c2)c(OC)c1	/	-22	21µM*	?	/	15µM*
Cc1cccc(C)c1NC(=O)c1cccc2c1-c1ccccc1C2=O	3%	1	?	20%	-12%	?
Cc1c(O)ccc(NC(=O)/C=C/c2ccccc2)c1C	35%	0	18µM*	14%	-6%	15µM*
Cc1cccc(C)c1NC(=O)C1c2ccccc2OCC(=O)N1Cc1ccco1 (stereo not drawn)	/	142	-3%	/	/	-22%
CC(=O)c1c(C)[nH]c(C(=O)OCC(=O)Nc2ccc3c(c2)OCCO3)c1C	/	26	?	15µM*	/	21µM*
CCc1ccc(-n2c(=O)c3c4c(sc3n(CC(=O)N3CCC(C)CC3)c2=O)CCC4)cc1	/	/	3%	/	/	-5%
O=C(Nc1ccc(OC(F)(F)F)cc1)C1CCCCN1S(=O)(=O)c1ccccc1 (stereo not drawn)	/	?	?	19%	/	15µM*
COc1c(Cl)cnn(-c2ccccc2)c1=O	-14%	-75*	7%	19%	0%	-7%
Cc1ccc(NC(=O)CCNC(=O)c2ccccc2Cl)cc1S(=O)(=O)N1CCCCCC1	/	-13	?	?	/	?
Cc1cc(C(=O)CSc2nnnn2-c2ccccc2)c(C)n1-c1ccc2c(c1)OCO2	-35%	9	23µM*	-3%	11µM*	13µM*
CCN(CC(=O)NCc1cccs1)C(=O)c1ccc(S(=O)(=O)N(CC)c2ccccc2)cc1	/	-18	-6%	10%	/	-18%
COCC(COS(N)(=O)=O)Cc1ccccc1 (stereo not drawn)	-9%	24	4%	-8%	-4%	-9%
CCn1c(-c2csc(C(C)C)c2)n[nH]c1=S	2.5µM*	21	-14%	12%	13µM*	?
COC(=O)C/C=C/C(C)C(OCc1cccc(-c2ccccc2)c1)C1CCCCC1 (stereo not drawn)	1%[10 µM]	/	/	/	9%[10 µM]	/
O=C(Nc1ccccc1F)c1cnc(N2CCCCC2)c2ccccc12	/	/	16µM*	/	/	23µM*
O=C1C(c2cccc(Br)c2)N(CCc2ccccc2)C(=O)CN1C1CCCCC1 (stereo not drawn)	/	/	-22%	/	/	-18%
CCC(=O)N1c2ccccc2CC1C(=O)NCCc1ccccc1 (stereo not drawn)	/	/	-13%	/	/	8%
Cc1ccccc1NC(=O)CSc1nc2ccc(NC(=O)c3ccccc3)cc2s1	/	/	?	/	/	16µM*
COc1ccccc1NS(=O)(=O)c1cc(NC(=O)c2ccccc2F)ccc1N1CCOCC1	-11%	1	16µM*	?	0%	13µM*
Cc1cccc(NC(=O)CS(=O)(=O)c2cn(CC(=O)N3CCOCC3)c3ccccc23)c1	-3%	-18	0.52µM*	5%	-2%	2.3µM*
SMILES	RORg inh	IL-1B inflam inh	TDP1 cell CPT	ELG1 DNA repair	VP16 counter	TDP1 cell noCPT
Cc1ccc(-n2nnnc2SCC(=O)NCCc2ccccc2)cc1C	/	/	-17%	/	/	-9%
Cc1ccc(SCCC(=O)OCC(=O)NCC2CCCCC2)cc1	-13%	14	-8%	-19%	-9%	?
Cc1ccccc1NC(=O)C1CCN(S(=O)(=O)c2ccccc2)CC1	/	/	2%	/	/	-25%
COc1cc(NC(=O)c2nc3cc(C)c(C)cc3n(C)c2=O)cc(OC)c1OC	/	/	12%	/	/	6%
COc1ccccc1CCNC(=O)CCn1c(=O)c2cccn2c2ccc(F)cc21	?	-9	23µM*	-13%	0%	12µM*
COc1cccc(-c2nnn(CC(=O)N3CCC(C)CC3)n2)c1	34%	-11	1%	?	27%	-21%

Bioassay records from PubChem.
